Binding signal data for one sequence are collected here from article PMC7862700, “An all-to-all approach to the identification of sequence-specific readers for epigenetic DNA modifications on cytosine”.

What all share (assay): DAPPL (digital affinity profiling via proximity ligation, sequencing); 10 mM Tris-HCl pH 7.5, 50 mM NaCl, 1 mM DTT, 4% glycerol, room temperature, 30 min; GST-TFs on glutathione beads, 16-mer random dsDNA library, 0.1% formaldehyde crosslink after washing; high values mean tight binding
The target of assay [1] is T1, FEV (Homo sapiens, UniProt Q99581 1-238).
T1 sequence: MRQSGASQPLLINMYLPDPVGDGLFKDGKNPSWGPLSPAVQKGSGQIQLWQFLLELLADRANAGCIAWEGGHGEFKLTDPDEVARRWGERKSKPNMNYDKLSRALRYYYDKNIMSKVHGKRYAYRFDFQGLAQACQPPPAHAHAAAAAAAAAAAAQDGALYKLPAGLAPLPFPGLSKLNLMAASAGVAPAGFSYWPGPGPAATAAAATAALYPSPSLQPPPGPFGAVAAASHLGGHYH
To be noted: protein: recombinant; tags: N-terminal GST; dsDNA, one strand shown. The essentials:
(§1)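 Pools were built from human transcription factors expressed in yeast as GST fusions, captured on glutathione beads and DNA-barcoded, along with a tag-only sample. Incubation with 200 nmole of a 16-mer random double-stranded DNA library lasted 30 min at room temperature in Tris/NaCl/DTT/glycerol buffer, and was followed by washing, 0.1% formaldehyde crosslinking, proximity ligation, PCR amplification and Illumina NextSeq500 sequencing. Binding signal is the quotient of each hexamer's read frequency for a factor and its frequency for the tag-only sample.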

For assay [2], the target named is ETV5 (Homo sapiens, UniProt P41161 1-510). To be noted: protein: recombinant; tags: N-terminal GST; dsDNA, one strand shown. In a few lines: as §1
Assay [3] addresses HSF1 (Homo sapiens, UniProt Q00613 1-529). To be noted: protein: recombinant; tags: N-terminal GST; chain copies: 3; dsDNA, one strand shown. The essentials: as §1
In assay [4] the target is T2, SPIC (Homo sapiens, UniProt Q8N5J4 1-248).
T2 sequence: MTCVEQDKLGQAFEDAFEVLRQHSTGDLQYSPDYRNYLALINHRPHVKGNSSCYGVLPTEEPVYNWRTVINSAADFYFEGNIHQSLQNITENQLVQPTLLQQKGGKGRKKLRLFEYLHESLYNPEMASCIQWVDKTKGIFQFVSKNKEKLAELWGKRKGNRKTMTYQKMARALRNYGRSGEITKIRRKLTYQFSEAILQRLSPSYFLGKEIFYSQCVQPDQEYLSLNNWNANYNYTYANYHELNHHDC
To be noted: protein: recombinant; tags: N-terminal GST; dsDNA, one strand shown. In a few lines: as §1

Assay [5] has as its target ELF4 (Homo sapiens, UniProt Q99607 1-663). To be noted: protein: recombinant; tags: N-terminal GST; dsDNA, one strand shown. The essentials: as §1
Assay [6] has as its target T3, ELK4 (Homo sapiens, UniProt P28324-2 1-405).
T3 sequence: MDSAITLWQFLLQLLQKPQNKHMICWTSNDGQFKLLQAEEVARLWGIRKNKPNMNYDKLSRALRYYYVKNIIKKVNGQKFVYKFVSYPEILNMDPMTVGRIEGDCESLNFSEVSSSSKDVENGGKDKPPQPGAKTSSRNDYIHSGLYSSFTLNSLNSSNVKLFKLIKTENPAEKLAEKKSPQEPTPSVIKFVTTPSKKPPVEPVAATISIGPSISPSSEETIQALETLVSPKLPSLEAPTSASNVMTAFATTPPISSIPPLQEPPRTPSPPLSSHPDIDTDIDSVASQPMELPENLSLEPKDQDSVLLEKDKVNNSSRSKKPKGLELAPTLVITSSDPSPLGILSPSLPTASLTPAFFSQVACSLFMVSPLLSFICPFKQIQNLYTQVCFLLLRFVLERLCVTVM
To be noted: protein: recombinant; tags: N-terminal GST; dsDNA, one strand shown. The essentials:
as §1

Assay [7] addresses T4, ETV2 (Homo sapiens, UniProt O00321 1-342).
T4 sequence: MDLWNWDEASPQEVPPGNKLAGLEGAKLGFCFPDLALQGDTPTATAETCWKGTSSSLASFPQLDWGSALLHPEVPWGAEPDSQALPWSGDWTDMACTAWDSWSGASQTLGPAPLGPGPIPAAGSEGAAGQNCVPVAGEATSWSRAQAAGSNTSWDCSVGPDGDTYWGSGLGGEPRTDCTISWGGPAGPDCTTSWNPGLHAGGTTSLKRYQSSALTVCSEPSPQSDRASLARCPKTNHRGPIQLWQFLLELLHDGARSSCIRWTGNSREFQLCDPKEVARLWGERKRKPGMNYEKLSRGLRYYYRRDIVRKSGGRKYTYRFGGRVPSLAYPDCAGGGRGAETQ
To be noted: protein: recombinant; tags: N-terminal GST; dsDNA, one strand shown. In a few lines: as §1

Assay [8] has as its target T5, ELF3 (Homo sapiens, UniProt P78545 1-371).
T5 sequence: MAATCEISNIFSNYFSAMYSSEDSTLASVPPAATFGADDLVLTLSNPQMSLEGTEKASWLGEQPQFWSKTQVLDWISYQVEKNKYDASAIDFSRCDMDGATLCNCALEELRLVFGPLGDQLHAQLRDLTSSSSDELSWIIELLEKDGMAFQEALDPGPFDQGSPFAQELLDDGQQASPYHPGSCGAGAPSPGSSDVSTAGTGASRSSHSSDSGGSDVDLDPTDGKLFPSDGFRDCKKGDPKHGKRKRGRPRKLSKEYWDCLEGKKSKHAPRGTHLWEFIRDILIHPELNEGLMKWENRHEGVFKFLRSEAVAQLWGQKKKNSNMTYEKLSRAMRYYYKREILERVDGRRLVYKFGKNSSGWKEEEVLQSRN
To be noted: protein: recombinant; tags: N-terminal GST; dsDNA, one strand shown. The essentials: as §1

Assay [9] addresses CRX (Homo sapiens, UniProt O43186 1-299). To be noted: protein: recombinant; tags: N-terminal GST; dsDNA, one strand shown. In a few lines: as §1
Assay [10] addresses ETV1 (Homo sapiens, UniProt P50549 1-477). To be noted: protein: recombinant; tags: N-terminal GST; dsDNA, one strand shown. In a few lines: as §1
In assay [11] the target is T6, ERF (Homo sapiens, UniProt P50548 1-548).
T6 sequence: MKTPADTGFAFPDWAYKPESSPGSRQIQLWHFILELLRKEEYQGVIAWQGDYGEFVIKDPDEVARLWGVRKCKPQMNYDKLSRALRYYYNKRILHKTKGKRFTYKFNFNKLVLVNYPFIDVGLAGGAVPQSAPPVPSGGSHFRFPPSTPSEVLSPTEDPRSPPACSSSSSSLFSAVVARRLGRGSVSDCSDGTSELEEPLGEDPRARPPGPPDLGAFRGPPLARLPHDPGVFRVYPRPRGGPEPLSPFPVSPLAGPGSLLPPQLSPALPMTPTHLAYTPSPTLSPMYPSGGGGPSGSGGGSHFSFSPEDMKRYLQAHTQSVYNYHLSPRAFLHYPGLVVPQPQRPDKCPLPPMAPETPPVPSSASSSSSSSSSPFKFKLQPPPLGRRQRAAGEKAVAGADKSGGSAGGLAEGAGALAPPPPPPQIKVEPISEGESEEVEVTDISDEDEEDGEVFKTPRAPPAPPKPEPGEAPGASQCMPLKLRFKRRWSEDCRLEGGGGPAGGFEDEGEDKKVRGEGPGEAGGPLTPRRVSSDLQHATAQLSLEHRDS
To be noted: protein: recombinant; tags: N-terminal GST; dsDNA, one strand shown. The essentials: as §1

The target in assay [12] is T7, ETV3L (Homo sapiens, UniProt Q6ZN32 1-361).
T7 sequence: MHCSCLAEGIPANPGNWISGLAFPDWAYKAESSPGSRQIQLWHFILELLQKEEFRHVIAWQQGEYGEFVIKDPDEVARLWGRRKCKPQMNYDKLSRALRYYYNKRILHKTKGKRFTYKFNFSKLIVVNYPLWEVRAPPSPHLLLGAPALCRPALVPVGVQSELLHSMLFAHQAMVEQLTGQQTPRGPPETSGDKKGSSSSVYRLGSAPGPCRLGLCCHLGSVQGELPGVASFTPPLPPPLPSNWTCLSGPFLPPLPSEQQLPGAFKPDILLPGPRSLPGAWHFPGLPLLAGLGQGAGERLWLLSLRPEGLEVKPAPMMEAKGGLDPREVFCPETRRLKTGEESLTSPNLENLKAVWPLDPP
To be noted: protein: recombinant; tags: N-terminal GST; dsDNA, one strand shown. In a few lines:
as §1

In assay [13] the target is T8, ETS2 (Homo sapiens, UniProt P15036 1-469).
T8 sequence: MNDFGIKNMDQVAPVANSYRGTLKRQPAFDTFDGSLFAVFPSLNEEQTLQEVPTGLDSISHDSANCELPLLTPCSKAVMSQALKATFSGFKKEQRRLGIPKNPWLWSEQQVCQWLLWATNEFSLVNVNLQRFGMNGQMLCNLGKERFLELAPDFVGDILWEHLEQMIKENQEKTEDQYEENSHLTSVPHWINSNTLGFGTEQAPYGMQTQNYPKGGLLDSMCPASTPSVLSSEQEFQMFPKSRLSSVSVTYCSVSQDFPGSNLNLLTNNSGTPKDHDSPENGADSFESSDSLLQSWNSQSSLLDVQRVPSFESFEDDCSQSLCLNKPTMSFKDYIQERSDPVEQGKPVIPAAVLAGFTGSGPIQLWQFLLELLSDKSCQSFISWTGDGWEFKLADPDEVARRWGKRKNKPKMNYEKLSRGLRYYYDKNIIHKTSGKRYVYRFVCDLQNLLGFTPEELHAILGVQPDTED
To be noted: protein: recombinant; tags: N-terminal GST; dsDNA, one strand shown. In a few lines: as §1

Assay [14] addresses T9, SPDEF (Homo sapiens, UniProt O95238 1-335).
T9 sequence: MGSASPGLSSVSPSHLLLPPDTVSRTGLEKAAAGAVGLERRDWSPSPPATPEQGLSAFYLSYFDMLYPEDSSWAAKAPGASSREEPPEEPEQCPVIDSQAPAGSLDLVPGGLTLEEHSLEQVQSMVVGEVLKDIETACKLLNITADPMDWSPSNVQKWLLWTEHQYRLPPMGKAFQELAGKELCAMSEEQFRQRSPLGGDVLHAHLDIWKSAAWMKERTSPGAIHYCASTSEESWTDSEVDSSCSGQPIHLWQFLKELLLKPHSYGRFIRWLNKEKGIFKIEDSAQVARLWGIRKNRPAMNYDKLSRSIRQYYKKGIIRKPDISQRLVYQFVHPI
To be noted: protein: recombinant; tags: N-terminal GST; dsDNA, one strand shown. The essentials:
as §1

For assay [15], the target named is T10, ETV7 (Homo sapiens, UniProt Q9Y603 1-341).
T10 sequence: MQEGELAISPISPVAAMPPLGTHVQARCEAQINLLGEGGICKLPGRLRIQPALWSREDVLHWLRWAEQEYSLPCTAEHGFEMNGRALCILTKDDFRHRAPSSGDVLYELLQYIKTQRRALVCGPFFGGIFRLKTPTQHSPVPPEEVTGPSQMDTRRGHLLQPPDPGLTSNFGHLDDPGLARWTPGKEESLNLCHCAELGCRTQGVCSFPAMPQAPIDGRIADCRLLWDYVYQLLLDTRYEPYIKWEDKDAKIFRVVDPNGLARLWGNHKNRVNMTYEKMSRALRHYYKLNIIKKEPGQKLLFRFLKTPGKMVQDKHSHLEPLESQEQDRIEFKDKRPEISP
To be noted: protein: recombinant; tags: N-terminal GST; dsDNA, one strand shown. The essentials: as §1

Assay [16] has as its target T11, ELF5 (Homo sapiens, UniProt Q9UKW6-2 1-255).
T11 sequence: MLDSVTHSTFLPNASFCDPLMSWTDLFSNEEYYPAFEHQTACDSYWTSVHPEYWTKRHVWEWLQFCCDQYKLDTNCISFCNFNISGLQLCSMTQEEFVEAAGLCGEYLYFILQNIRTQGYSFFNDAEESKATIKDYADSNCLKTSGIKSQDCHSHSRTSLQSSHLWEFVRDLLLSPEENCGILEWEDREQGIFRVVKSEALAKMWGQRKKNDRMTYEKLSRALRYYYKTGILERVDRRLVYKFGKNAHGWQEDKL
To be noted: protein: recombinant; tags: N-terminal GST; dsDNA, one strand shown. In a few lines:
as §1

The target of assay [17] is T12, ETV3 (Homo sapiens, UniProt P41162-2 1-143).
T12 sequence: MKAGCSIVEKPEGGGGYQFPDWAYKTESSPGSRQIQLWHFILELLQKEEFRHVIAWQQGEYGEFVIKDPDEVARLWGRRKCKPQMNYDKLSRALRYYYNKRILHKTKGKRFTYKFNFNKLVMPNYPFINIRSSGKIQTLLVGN
To be noted: protein: recombinant; tags: N-terminal GST; dsDNA, one strand shown. In a few lines:
as §1

Assay [18] addresses ETV6 (Homo sapiens, UniProt P41212 1-452). To be noted: protein: recombinant; tags: N-terminal GST; dsDNA, one strand shown. The essentials:
as §1

ETV1, sequence (P50549 whole entry): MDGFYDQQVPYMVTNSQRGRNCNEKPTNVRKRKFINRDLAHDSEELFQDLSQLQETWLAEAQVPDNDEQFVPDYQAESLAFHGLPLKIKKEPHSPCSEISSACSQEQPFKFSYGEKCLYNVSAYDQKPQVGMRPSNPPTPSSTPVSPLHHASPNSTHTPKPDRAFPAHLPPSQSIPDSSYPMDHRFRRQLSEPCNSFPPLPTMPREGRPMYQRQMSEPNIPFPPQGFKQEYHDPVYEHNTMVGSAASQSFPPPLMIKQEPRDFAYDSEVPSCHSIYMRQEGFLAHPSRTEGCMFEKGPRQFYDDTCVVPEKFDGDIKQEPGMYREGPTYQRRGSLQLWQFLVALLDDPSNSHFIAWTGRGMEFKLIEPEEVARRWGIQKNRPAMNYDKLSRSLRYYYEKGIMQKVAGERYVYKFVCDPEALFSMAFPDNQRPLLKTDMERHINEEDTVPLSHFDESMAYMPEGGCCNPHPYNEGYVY
CRX, sequence (O43186 whole entry): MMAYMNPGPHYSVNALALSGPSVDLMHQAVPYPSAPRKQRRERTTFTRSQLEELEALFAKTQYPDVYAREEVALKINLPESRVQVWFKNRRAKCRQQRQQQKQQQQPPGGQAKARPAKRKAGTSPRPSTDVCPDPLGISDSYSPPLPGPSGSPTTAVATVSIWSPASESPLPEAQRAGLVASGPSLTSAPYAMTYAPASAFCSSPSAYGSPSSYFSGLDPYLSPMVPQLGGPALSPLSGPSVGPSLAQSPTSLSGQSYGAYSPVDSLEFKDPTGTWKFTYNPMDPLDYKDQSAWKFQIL
HSF1, sequence (Q00613 whole entry): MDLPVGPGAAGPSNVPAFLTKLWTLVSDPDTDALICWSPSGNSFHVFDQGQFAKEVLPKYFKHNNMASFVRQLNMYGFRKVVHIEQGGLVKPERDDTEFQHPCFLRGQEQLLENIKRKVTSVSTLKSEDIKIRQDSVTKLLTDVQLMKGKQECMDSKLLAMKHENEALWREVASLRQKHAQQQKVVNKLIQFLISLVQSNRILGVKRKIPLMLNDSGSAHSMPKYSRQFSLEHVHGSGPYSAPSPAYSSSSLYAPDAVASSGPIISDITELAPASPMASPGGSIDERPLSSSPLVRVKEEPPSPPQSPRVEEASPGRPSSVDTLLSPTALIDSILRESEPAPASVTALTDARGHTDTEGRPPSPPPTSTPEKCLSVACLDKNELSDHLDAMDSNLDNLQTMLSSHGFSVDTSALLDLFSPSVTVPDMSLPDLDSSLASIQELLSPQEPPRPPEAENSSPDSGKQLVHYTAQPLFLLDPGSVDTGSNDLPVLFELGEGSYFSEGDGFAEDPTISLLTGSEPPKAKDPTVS
ETV6, sequence (P41212 whole entry): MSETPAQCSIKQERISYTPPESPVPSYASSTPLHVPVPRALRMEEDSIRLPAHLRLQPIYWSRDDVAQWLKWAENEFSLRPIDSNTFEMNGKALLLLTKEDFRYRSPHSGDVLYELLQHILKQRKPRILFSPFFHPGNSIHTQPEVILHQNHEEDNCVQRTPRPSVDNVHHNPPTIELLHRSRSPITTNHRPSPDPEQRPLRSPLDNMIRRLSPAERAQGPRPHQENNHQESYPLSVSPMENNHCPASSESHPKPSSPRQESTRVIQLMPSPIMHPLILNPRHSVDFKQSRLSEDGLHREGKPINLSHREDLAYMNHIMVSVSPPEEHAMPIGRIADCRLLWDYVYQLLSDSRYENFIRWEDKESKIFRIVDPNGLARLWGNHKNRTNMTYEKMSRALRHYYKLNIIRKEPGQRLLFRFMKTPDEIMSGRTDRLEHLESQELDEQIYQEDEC
ETV5, sequence (P41161 whole entry): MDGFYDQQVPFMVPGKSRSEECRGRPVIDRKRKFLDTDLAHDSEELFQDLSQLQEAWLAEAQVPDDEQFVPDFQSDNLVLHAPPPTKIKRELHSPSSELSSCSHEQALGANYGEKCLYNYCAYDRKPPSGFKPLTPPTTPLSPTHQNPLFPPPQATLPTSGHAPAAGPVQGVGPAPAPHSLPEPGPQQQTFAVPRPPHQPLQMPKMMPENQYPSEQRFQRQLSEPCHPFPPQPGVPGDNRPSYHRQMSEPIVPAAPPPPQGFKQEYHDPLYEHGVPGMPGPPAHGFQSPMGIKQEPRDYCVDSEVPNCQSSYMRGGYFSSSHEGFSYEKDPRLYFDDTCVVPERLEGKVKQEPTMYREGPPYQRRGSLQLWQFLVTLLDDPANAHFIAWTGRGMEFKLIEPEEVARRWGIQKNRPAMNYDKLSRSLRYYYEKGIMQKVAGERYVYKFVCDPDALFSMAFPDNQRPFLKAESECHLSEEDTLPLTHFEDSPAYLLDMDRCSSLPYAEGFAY
ELF4, sequence (Q99607 whole entry): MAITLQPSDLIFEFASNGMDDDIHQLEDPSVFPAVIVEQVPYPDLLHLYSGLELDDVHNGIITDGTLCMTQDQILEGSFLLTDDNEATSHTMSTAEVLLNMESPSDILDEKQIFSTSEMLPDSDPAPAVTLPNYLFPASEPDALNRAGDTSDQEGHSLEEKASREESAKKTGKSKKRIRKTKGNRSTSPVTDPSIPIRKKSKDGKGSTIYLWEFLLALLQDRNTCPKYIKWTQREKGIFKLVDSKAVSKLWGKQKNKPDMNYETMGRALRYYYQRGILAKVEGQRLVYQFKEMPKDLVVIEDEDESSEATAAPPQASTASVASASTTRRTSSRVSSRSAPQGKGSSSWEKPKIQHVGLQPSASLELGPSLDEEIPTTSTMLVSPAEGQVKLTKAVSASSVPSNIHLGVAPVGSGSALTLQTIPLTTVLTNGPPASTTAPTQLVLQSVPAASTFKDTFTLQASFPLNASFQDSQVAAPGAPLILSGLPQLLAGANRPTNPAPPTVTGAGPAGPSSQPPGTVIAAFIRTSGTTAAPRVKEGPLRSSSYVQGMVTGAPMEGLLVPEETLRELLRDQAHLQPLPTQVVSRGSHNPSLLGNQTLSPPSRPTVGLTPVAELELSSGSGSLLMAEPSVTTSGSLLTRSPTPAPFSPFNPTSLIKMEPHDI

Regarding TATCCG, the binding signal was 4.84 fold enrichment (6-mer frequency, TF over GST control) in assay [1]; 2.85 fold enrichment (6-mer frequency, TF over GST control) in [2]; 1.54 fold enrichment (6-mer frequency, TF over GST control) in [3]; 2.38 fold enrichment (6-mer frequency, TF over GST control) in [4]; 2.2 fold enrichment (6-mer frequency, TF over GST control) in [5]; 2.29 fold enrichment (6-mer frequency, TF over GST control) in assay [6]. In addition, the binding signal in [7] was 2.68 fold enrichment (6-mer frequency, TF over GST control); in assay [8], 2.33 fold enrichment (6-mer frequency, TF over GST control); in assay [9] it was 1.95 fold enrichment (6-mer frequency, TF over GST control); in assay [10] it was 2.72 fold enrichment (6-mer frequency, TF over GST control); in assay [11], 2.52 fold enrichment (6-mer frequency, TF over GST control); in assay [12], 2.45 fold enrichment (6-mer frequency, TF over GST control). Also, the binding signal in assay [13] is 2.55 fold enrichment (6-mer frequency, TF over GST control); in [14] it was 3.8 fold enrichment (6-mer frequency, TF over GST control); in assay [15], 2.1 fold enrichment (6-mer frequency, TF over GST control); in assay [16] it was 3.31 fold enrichment (6-mer frequency, TF over GST control); in assay [17], 2.57 fold enrichment (6-mer frequency, TF over GST control); in assay [18] it was 2.38 fold enrichment (6-mer frequency, TF over GST control).
